± gives the standard deviation of the averaged measurements. The full ranking holds about 33,000 sequences; the median of “E-score (dimensionless, -0.5 to 0.5)” is about -0.046, and the highest 2% start at about 0.36. The sample as a whole holds a higher share of the highest values than the screen did.
The sequences below were run on T1, SpTbr T-box DNA-binding domain (GST fusion) (assay: PBM E-score of 8-mer (E-score (dimensionless, -0.5 to 0.5)); Tbr is Tbrain of the sea star Patiria miniata (Pm) or the sea urchin Strongylocentrotus purpuratus (Sp); higher = stronger binding preference). Settings: the construct has about 5 more residues each side.
T1 sequence: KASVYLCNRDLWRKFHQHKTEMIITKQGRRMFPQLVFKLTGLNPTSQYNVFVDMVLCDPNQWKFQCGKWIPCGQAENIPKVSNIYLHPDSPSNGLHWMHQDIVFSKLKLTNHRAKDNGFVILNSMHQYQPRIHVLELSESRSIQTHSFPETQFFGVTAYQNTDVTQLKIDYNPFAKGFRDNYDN
Method: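 Universal protein-binding microarray (Agilent AMADID 016060, 60-bp probes with a 35-bp variable region) incubated with 200 nM GST-fused Strongylocentrotus purpuratus Tbr T-box DNA-binding domain (residues 362-554) in PBS pH 7.5. Scored for every ungapped 8-mer (given with its reverse complement) as E-score (range -0.5 to 0.5; >0.45 counts as bound) and Z-score of median probe intensity. Two replicate arrays (datasets 1 and 2).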
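Note: protein at 200 nM in PBS on universal double-stranded arrays.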

Sequence	PBM E-score of 8-mer
AGTGAGAT	0.287 ± 0.033
TCGTAGCA	0.128 ± 0.038
CAGCCGGA	0.05 ± 0.018
GCCTCCGA	-0.0614 ± 0.071
AGAGGTGG	0.285 ± 0.031
CGCTAACG	0.373 ± 0.0088
TCTGACAA	-0.0245 ± 0.056
CCGACCTC	-0.148 ± 0.046
AGGTGTGC	0.445 ± 0.014
GTTCGCCA	0.158 ± 0.011
CTGGTGCC	0.141 ± 0.076
ATGCATCA	0.0819 ± 0.023
AGCATCTG	-0.116 ± 0.028
CGTGACAC	0.38 ± 0.015
CGAAGTAC	-0.169 ± 0.067
CCCGACAG	0.0718 ± 0.038
AAGTGTAT	0.0229 ± 0.032
ACGGCTCA	-0.0392 ± 0.022
GAGTGTGC	0.296 ± 0.015
ACAGTCCG	0.00019 ± 0.0047
GAAGCCTA	-0.182 ± 0.037
ATGTGAAC	0.203 ± 0.012
AAAGTTCA	-0.0472 ± 0.047
CTTTGCAA	0.0361 ± 0.021
AGTTGTCC	-0.136 ± 0.07

Sequence	PBM E-score of 8-mer
GGTGACGA	0.418 ± 0.018
GCGTCAAA	0.31 ± 0.029
CAAGGTAA	-0.0662 ± 0.017
ATAGAGTC	-0.206 ± 0.0048
CGGAGCCA	-0.164 ± 0.067
TAGACCCA	-0.101 ± 0.067
CATATCTA	-0.24 ± 0.025
GTCAAGGA	-0.0692 ± 0.085
AAGGAGAT	-0.0983 ± 0.019
CACACCCC	0.419 ± 0.025
ATATTAAT	-0.209 ± 0.078
CTCGTTAC	-0.116 ± 0.031
ACGTGACC	0.135 ± 0.082
ACAACCAT	0.0868 ± 0.041
AATGCAGT	-0.188 ± 0.028
GGAGAACC	0.0265 ± 0.00056
CGATCCGA	-0.0614 ± 0.036
ACTCACAT	0.124 ± 0.049
AGTGTTAT	0.372 ± 0.045
ACGGTGAC	0.284 ± 0.0089
AACACCCA	0.293 ± 0.035
ACTCTTTC	0.0551 ± 0.015
AACACATA	0.345 ± 0.029
AGACTGCG	0.0627 ± 0.0045
ACACACCC	0.33 ± 0.0064

Sequence	PBM E-score of 8-mer
CATCGCAC	0.376 ± 0.019
CACACACG	0.233 ± 0.057
TCGCAAAA	0.132 ± 0.0091
CGCGTGAA	0.4208 ± 0.0018
CACTCAAG	0.106 ± 0.095
ATTTCACC	0.0204 ± 0.024
GCAGAAGA	-0.218 ± 0.017
GCCGTTTA	0.0646 ± 0.08
CGTGCTAC	0.128 ± 0.0037
CGTGCACG	0.00996 ± 0.044
CCTTGGAG	-0.1541 ± 0.00054
TACCTACA	-0.24 ± 0.016
CATGGGCC	-0.352 ± 0.015
CCACTTCC	0.072 ± 0.0026
TGTGTCAA	0.398 ± 0.011
CTTAACAC	0.429 ± 0.017
CATCACAA	0.204 ± 0.042
AGGTGACA	0.469 ± 0.015
ATATAGTC	-0.0444 ± 0.027
AGCATGGA	-0.0258 ± 0.071
AAGTGTCC	0.2466 ± 0.0019
AAGTGTCT	0.292 ± 0.033
CACCTGCC	0.3954 ± 0.00044
GTGCGAGA	0.42 ± 0.0079
AAACCTCT	-0.292 ± 0.061

Sequence	PBM E-score of 8-mer
ACCCCCTG	0.0826 ± 0.062
ATCGCCTC	0.169 ± 0.061
GACCTCGC	0.0532 ± 0.0042
TAACCGAA	-0.212 ± 0.034
CACAACAA	0.285 ± 0.028
TCGCGAGA	0.367 ± 0.01
ATCGAGGC	-0.0694 ± 0.048
AGCACCTC	0.4014 ± 0.004
GCACCTAA	0.339 ± 0.04
CCCTTGCG	-0.0683 ± 0.034
GCTCTCAC	0.312 ± 0.028
CACAGGTC	0.198 ± 0.045
AAACTGAG	-0.1 ± 0.018
GCTGGGCC	-0.144 ± 0.0084
CCACATTC	0.14 ± 0.06
CGCACCGA	0.0672 ± 0.045
GGTAGCTA	-0.314 ± 0.032
CGTGTCAC	0.362 ± 0.034
AGGTAAAA	-0.0157 ± 0.037
GTCAACAA	0.333 ± 0.0095
AATGTGCG	0.3287 ± 0.0028
TGCCCACA	0.0199 ± 0.1
CGTGCGAG	0.373 ± 0.018
CAACGGTC	0.11 ± 0.036
ATACCTTA	0.1245 ± 0.00057

Sequence	PBM E-score of 8-mer
ACGCGTGC	0.149 ± 0.066
AGGTGTTC	0.3819 ± 0.00093
AAGTGACA	0.427 ± 0.013
ATGGGAAC	-0.109 ± 0.011
CGGTGTCC	-0.0339 ± 0.0071
GTAGCGCA	-0.148 ± 0.091
CACTAGCG	0.139 ± 0.072
CATTCGCG	0.389 ± 0.0059
ATCCCAGA	-0.0492 ± 0.043
AGTTAGAT	-0.191 ± 0.0088
CCTGCCTC	0.0708 ± 0.019
GTAGGTTA	-0.184 ± 0.0098
AAGTCCCA	-0.0384 ± 0.044
GTTGTCTA	-0.123 ± 0.027
ACTGGAGA	-0.123 ± 0.052
AGACCTTC	-0.26 ± 0.016
ACACGTGG	0.299 ± 0.02
TCACACGA	0.387 ± 0.0091
ACATGGCA	-0.0601 ± 0.028
GGTAACAC	0.435 ± 0.0032
AACAGGTC	0.107 ± 0.0057
AAAGGTGT	0.469 ± 0.0063
GGTGAAAC	-0.0179 ± 0.017
ATTGACAC	0.418 ± 0.0052
ACTGTGAG	0.269 ± 0.031

Sequence	PBM E-score of 8-mer
GAAGTGTC	0.42864 ± 0.00011
TGCGTTAA	0.208 ± 0.026
AGTGTCGG	0.36 ± 0.015
AGGCGCGC	0.185 ± 0.039
GACACATA	0.359 ± 0.005
CTGCGATC	0.106 ± 0.1
CCTCACCA	0.197 ± 0.025
ATCGCGCC	0.4021 ± 0.0011
CCCAGAGG	-0.127 ± 0.05
ATGTGTTC	0.111 ± 0.064
CCACCCGC	0.105 ± 0.028
ATAGAGCG	-0.0811 ± 0.011
GCGCACCA	0.00307 ± 0.052
CACGCCTC	0.395 ± 0.032
ACCACCTC	0.343 ± 0.046
ACTCTTTG	0.221 ± 0.066
CATCACAG	0.184 ± 0.0071
TATTCACA	0.423 ± 0.023
TGGTGACA	0.39 ± 0.0062
ACCACACT	0.328 ± 0.0063
TGTCAAAA	0.289 ± 0.021
GAGGTGAA	0.198 ± 0.0028
CGTTGGGC	-0.255 ± 0.022
GTGCTAAC	0.432 ± 0.012
CTCGTCAC	0.389 ± 0.024

Sequence	PBM E-score of 8-mer
ACCCGAAC	-0.0199 ± 0.021
GGTTCGGA	-0.2634 ± 0.0013
ATGTGCCC	-0.0447 ± 0.038
ACTGTGAT	0.242 ± 0.0029
AGCACCCC	0.27 ± 0.036
AGCTAACA	0.233 ± 0.022
AATGCGTG	0.253 ± 0.028
ACTCCGGA	-0.0213 ± 0.013
CGTGTTGA	0.3014 ± 0.0019
AGCGACAC	0.332 ± 0.022
GCTAGCAC	0.2678 ± 0.0018
ACTGTTAC	0.168 ± 0.0045
AAACCTGA	-0.00426 ± 0.071
AGTCCTTG	-0.0449 ± 0.074
GCCTGCAC	-0.0663 ± 0.051
AGGTGAGA	0.4826 ± 0.0046
AGACACCC	0.156 ± 0.041
GCAGCGAA	0.104 ± 0.068
GCGCGATA	0.288 ± 0.014
AACCACTG	-0.317 ± 0.011
AGTCACGG	-0.193 ± 0.0098
CGTGCCTA	-0.0792 ± 0.002
TGCGAAAA	0.383 ± 0.038

Source: the supplement of paper PMC4166925
